Results published in PubChem BioAssay (NCI).
This is part of a sample that, as a whole, favours compounds with a hit. Of some 83,000 tested, about 20% had one in any assay.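 Results are percent growth after 48 hours of single-concentration exposure. 100 means growth as in untreated cells, lower positive values show inhibition; negative values down to -100 show cell death.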 Unmarked numbers belong to inactive results. The source made the active and inactive calls. How the source made its calls: active means growth percent below 10; inactive means the rest.

Assays:
Test in all cases: NCI-60 one-dose screen, 48 h (100 = growth as untreated, 0 = no growth, -100 = all killed)
[1] = system: HCT-15 colon; details: 10 µM unless noted
[2] = system: HT29 colon; details: 10 µM unless noted
[3] = system: SNB-75 CNS; details: 10 µM unless noted
[4] = system: SNB-19 CNS; details: 10 µM unless noted
[5] = system: U251 CNS; details: 10 µM unless noted
[6] = system: PC-3 prostate; details: 10 µM unless noted
[7] = system: SK-MEL-5 melanoma; details: 10 µM unless noted
[8] = system: UACC-62 melanoma; details: 10 µM unless noted
[9] = system: LOX IMVI melanoma; details: 10 µM unless noted
[10] = system: SK-MEL-28 melanoma; details: 10 µM unless noted
[11] = system: SK-MEL-2 melanoma; details: 10 µM unless noted
[12] = system: EKVX NSCLC; details: 10 µM unless noted
[13] = system: SN12C renal; details: 10 µM unless noted
[14] = system: UO-31 renal; details: 10 µM unless noted
[15] = system: TK-10 renal; details: 10 µM unless noted
[16] = system: ACHN renal; details: 10 µM unless noted
[17] = system: CAKI-1 renal; details: 10 µM unless noted
[18] = system: A498 renal; details: 10 µM
[19] = system: HL-60(TB) leukemia; details: 10 µM unless noted
[20] = system: CCRF-CEM leukemia; details: 10 µM unless noted

SMILES	growth [1]	growth [2]	growth [3] [%]	growth [4] [%]	growth [5]	growth [6]	growth [7]	growth [8] [%]	growth [9]	growth [10]	growth [11]	growth [12] [%]	growth [13]	growth [14]	growth [15]	growth [16]	growth [17]	growth [18]	growth [19]	growth [20]
O=C(CCl)c1ccc([N+](=O)[O-])o1	-86.6% (active)	-14.3% (active)	51.3	75.4	7.98% (active)	-23.8% (active)	62.8%	33	-81.8% (active)	-64.6% (active)	-7.05% (active)	96.2	-38.1% (active)	-8.81% (active)	-39.4% (active)	-40.6% (active)	-95.1% (active)	101%	-68.9% (active)	-74.9% (active)
Oc1c(CCl)cc(Cl)cc1CCl	109%	104%	95.8	107	110%	93.9%	104%	116	93.8%	126%	105%	104	122%	86.4%	106%	106%	104%	119%	103%	108%
C=CCc1cc2c(cc1OCC)OCO2	96.5%	87.7%	106	99.7	107%	80.8%	103%	108	94.2%	102%	104%	91.1	98.8%	95.4%	92%	111%	102%	91.3%	98.1%	106%
C#C[C@]1(OC(=O)CCCCCC)CC[C@H]2[C@@H]3CCC4=CC(=O)CC[C@@H]4[C@H]3CC[C@@]21C	39.9%	9.11% (active)	81.5	53.7	50.9%	32.7%	20.5%	25.6	8.13% (active)	43.3%	55.1%	55.6	47.3%	54.7%	54.7%	54.2%	56.1%	80.5%	4.53% (active)	41.2%
CCC(CC)CC1(C)CC2(C)CCOC2OO1 (stereo not given)	104%	100%	98.8	103	102%	99.8%	98.5%	95.4	102%	109%	94.9%	103	102%	88.8%	98%	111%	95.7%	90.8%	111%	103%
c1ccc(Nc2nc(-c3ccccc3)c[se]2)cc1	86.9%	102%	83	91.7	84.4%	83.6%	89.2%	78.7	93.5%	98.8%	105%	70.3	86.2%	46.2%	83.5%	84%	55.7%	55.9%	102%	101%
CNC12C3C4C1C1C2C3C41C(=O)N[C@H](C(=O)N(C)[C@H](C[C@@H](OC(C)=O)c1nc(C(=O)N[C@@H](Cc2ccccc2)C[C@H](C)C(=O)OC)cs1)C(C)C)C1CC1 (stereo not given in full)	11.4%	-12.6% (active)	26.9	33.4	10.1%	16.9%	-54.4% (active)	13.9	0.284% (active)	62.3%	25.4%	30.9	31.5%	36.3%	23.4%	23.2%	87.9%	21.3%	-34.9% (active)	-1.11% (active)
CC(=O)Nc1ccc(NC(=O)c2ccc([As](O)O)cc2)cc1	85%	112%	89.4	92.9	56.5%	100%	98.1%	78.3	76.4%	118%	96%	110	93.9%	69.4%	136%	105%	107%	133%	44.5%	47.7%
O=P(Oc1ccc(Cl)cc1)(N1CC1)N1CC1	88.7%	72.5%	74.2	91	82.6%	76.1%	86.2%	58	83.1%	98.3%	102%	101	86.7%	61.1%	104%	25%	5.92% (active)	97.4%	96%	82.5%
CCCCOc1ccc(C(N)Cc2ccccc2)cc1 (stereo not given)	84.9%	75.4%	71.2	97	88.1%	79.5%	92.8%	105	80%	105%	107%	91.8	95.4%	74.6%	98%	90.5%	84.1%	65%	84.7%	98.5%
O=C([O][Hg][CH2]C1OCCOC1[CH2][Hg][O]C(=O)c1ccccc1)c1ccccc1 (stereo not given)	-79.5% (active)	83.6%	92.5	105	43%	70.5%	93.1%	106	-92.7% (active)	-96.7% (active)	95.4%	123	76.2%	-94.8% (active)	-99.5% (active)	-99.5% (active)	-94.7% (active)	132%	-24.7% (active)	-15.8% (active)
Cc1sc2c(c1C)C(c1ccc(Cl)cc1)=N[C@@H](CC(=O)OC(C)(C)C)c1nnc(C)n1-2	12.9%	18%	18.6	45.4	52.4%	53.3%	21.1%	26.9	7.81% (active)	38.4%	48.8%	42.2	49.5%	13.4%	22.5%	31.1%	21.6%	-11.8% (active)	4.3% (active)	38.7%
Fc1ccc(C2=CCNCC2)cc1	109%	109%	84.1	109	96.9%	101%	91.9%	86.4	90.1%	107%	109%	86.2	73%	84.7%	86.5%	108%	79.5%	87.8%	109%	118%
O[C@H](CN1CC1)[C@@H](O)CN1CC1	79.9%	72.5%	70.6	74.5	60.3%	75.8%	75.3%	72.4	44.6%	106%	87%	94.6	41.1%	51.1%	101%	24%	-0.578% (active)	95.1%	30.7%	33.3%
CC12CCC3C(CCC4Cc5[nH]c6ccccc6c5CC43C)C1CCC2O (stereo not given)	33.2%	10.7%	31.7	28	20.1%	34.5%	2.53% (active)	31.8	13.4%	54.8%	67.2%	56.8	42.8%	56.9%	57.3%	48.3%	45.1%	31.8%	-32.9% (active)	8.61% (active)
